According to the supplement of paper PMC11577813, “Eurasian spruce bark beetle detects lanierone using a highly expressed specialist odorant receptor, present in several functional sensillum types” (BMC Biology, 2024):
± gives the standard deviation of the averaged measurements.

System: ipsdienol A-neuron OSN class
Assay: net action potential response of A-neuron (blank-subtracted) (spikes/s (Hz)); higher = stronger excitation
Details: 10 µg on filter paper; neuron: A neuron (large spike amplitude)
Experimental: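 Single sensillum recordings from antennal olfactory sensilla of live adult Ips typographus. Each compound was 10 µg in paraffin oil on filter paper, delivered as a 0.5 s puff. Net response = spikes in the first 0.5 s of response minus the 0.5 s pre-stimulus count, doubled to give Hz, with blank response subtracted. Values are for the large-spike A-neuron class of each of seven sensillum types that co-house the lanierone B-neuron; N = 1-4 sensilla, averaged.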

Compound	net action potential response
CCCCCC=O [Hexanal]	0.667 ± 2.3
CC1=C[C@@H](O)[C@H]2C[C@@H]1C2(C)C [(-)-trans-Verbenol]	0.667 ± 3.1
c1ccc2c(c1)CCO2 [2,3-Dihydrobenzofuran]	4 ± 7.2
C=Cc1ccc(OC)cc1 [4-Vinyl anisole]	2 ± 6
CCC/C=C/CO	-1.33 ± 1.1
CC(=O)OCCc1ccccc1 [2-Phenethyl acetate]	-3.33 ± 4.2
CC1=CC(C)(C)C=C(O)C1=O [Lanierone]	-3.33 ± 6.4
CCc1ccc(O)c(OC)c1 [4-Ethylguaiacol]	0 ± 8
CCC(C)CO (racemic) [(±)-2-Methyl-1-butanol]	3.33 ± 1.1
C=C1[C@@H]2CC[C@@H](C2)C1(C)C (racemic) [(±)-Camphene]	0 ± 2
C=C1CCC2(C(C)C)CC12 (racemic) [(±)-Sabinene]	3.33 ± 2.3
COc1ccccc1 [Anisole]	2.67 ± 1.1
CCCCCCO [1-Hexanol]	-5.33 ± 5.8
CC(=O)CC/C=C(\C)CCC=C(C)C [Geranylacetone]	2.67 ± 4.6
CC(C)[C@@]12CC[C@@](C)(O)[C@@H]1C2 [(+)-trans-4-Thujanol]	-4 ± 4
CC1(C)C2CC=C(CO)C1C2 (racemic) [(±)-Myrtenol]	0.667 ± 3.1
CC(=O)OCc1ccccc1 [Benzyl acetate]	-0.667 ± 5
CC12CCC(CC1)C(C)(C)O2 [1,8-Cineole]	0 ± 5.3
C[C@@H]1C(=O)C[C@H]2C[C@@H]1C2(C)C [(+)-Isopinocamphone]	0 ± 5.3
C=C(C)C1CC=C(C)C(=O)C1 (racemic) [(±)-Carvone]	0 ± 3.5

Compound	net action potential response
C=CC(O)CCCCC (racemic) [(±)-1-Octen-3-ol]	-0.667 ± 2.3
C=C1CCC2CC1C2(C)C (stereo not drawn) [(-)-β-Pinene]	2.67 ± 1.1
CCCCCC(O)CC (racemic) [(±)-3-Octanol]	-0.667 ± 5
C=CC(=C)CC(O)C=C(C)C (racemic) [(±)-Ipsdienol]	116 ± 12
C=CC(=C)C[C@@H](O)CC(C)C (racemic) [(±)-Ipsenol]	19.3 ± 15
C=CC(=C)CCC=C(C)C [Myrcene]	-2 ± 3.5
CC1=CCC2CC1C2(C)C (stereo not drawn) [(+)-α-Pinene]	2.67 ± 1.1
CC(=O)OC/C=C(\C)CCC=C(C)C [Geranyl acetate]	2
CC/C=C/CCO	0.667 ± 3.1
CC(C)=CCC/C(C)=C/C=O [Citral (E/Z mix)]	1.33 ± 1.1
CC12CCC(CC1=O)C2(C)C (racemic) [(±)-Camphor]	-0.667 ± 5
C=CCc1ccc(OC)c(OC)c1 [Eugenol methyl ether]	1.33 ± 1.1
CC(C)CCO [3-Methyl-1-butanol]	0.667 ± 4.2
CCC/C=C/C=O [(E)-hex-2-enal]	-0.667 ± 1.1
C=C(C)[C@@H]1CC=C(C)CC1 [(-)-Limonene]	5.33 ± 1.1
CCC/C=C\CO	0.667 ± 3.1
C[C@]12CCC[C@](C)(OC1)O2 (racemic) [(±)-Frontalin]	2 ± 3.5
Cc1ccc(C(C)C)cc1 [p-Cymene]	2 ± 3.5
CC1=CCC2C(C1)C2(C)C (single isomer, unassigned; (+)) [(+)-3-Carene]	2.67 ± 5.8
CC1=CCC(C(C)C)=CC1 [γ-Terpinene]	2 ± 8.7
